# According to PMC12136788:
# Positions count from the first letter of the chain named. Whole data set: some 24,000 sequences, median “enrichment r” near 0.99, cut for the highest 2% near 3.7. For the sample, the highest values were picked, then their nearest neighbours and some sequences at random.
# T1: UNK ZnF1-3 (human, UniProt Q9C0B0 31-174)
# T1 sequence: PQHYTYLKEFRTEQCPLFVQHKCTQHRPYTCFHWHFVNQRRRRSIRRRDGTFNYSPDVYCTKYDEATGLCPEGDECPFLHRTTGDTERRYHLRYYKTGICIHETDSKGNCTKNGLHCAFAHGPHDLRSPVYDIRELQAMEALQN
# B1: chr7:54825262:54825263:-_ENSG00000132432_ENST00000352861|hu_hu|hu_hu_hu_mus_False|68_108 (ssRNA)
# RNA: GGGAGUUCUACAGUCCGACGAUCCUGACUUGGCUCAUCCACAAACUGCAUUACCUGAUCCAUGUUUUACCCAACCGGGAUUGAGAGCGUAGAGACACGUAGCUCAGGAGAGAACCGAGCCCAACGGAACCGGAAGCUGGCAACCAACAGAGGAUUGAGCAUCA
# B2: chr5:73697939:73697940:+_ENSMUSG00000029152_ENSMUST00000031038|mus_mus|motif|central (ssRNA)
# RNA: GGGAGUUCUACAGUCCGACGAUCUCCUUGGGCAAUAUGGUCAGUAAUACCAGUGGGAGUGGACUCGUUCAUAGAAGCACGGAAUGGAAUUGGCUCAUAACGAGGAAGCGCCUCCUUUUCUAUGUUGUCUGCUGCUGGAGAUGUCAACAGAGGAUUGAGCAUCA
# B3: chr10:98281081:98281082:-_ENSG00000077147_ENST00000371142|hu_mus|motif|central (ssRNA)
# RNA: GGGAGUUCUACAGUCCGACGAUCAUCGCAAUACAGUCCCCCAGUCAGUCUGUACAUCCAAAUGCAUCCAGGAACCGGCACCGGCGCGACAUUAUUAAUGUUAUAUACAUUUAUUGCCCCCCUUGUUUUGUUUAAUAAUUUCUUCAACAGAGGAUUGAGCAUCA
# B4: chr2:47388980:47388981:-_ENSG00000143933_ENST00000272298|hu_mus|hu_hu_hu_mus_True|68_98 (ssRNA)
# RNA: GGGAGUUCUACAGUCCGACGAUCUUCAUCUGUUAACUUCUCUCCAAGGUUUGUCAUCACAUGGCGAAGUUCUGCAGCACUAAUAUAGCCAUUGCCAUCCUUAUCAAACACACGGAAUGCUUCUCUAAUCUCUUCUUCACUGUCCAACAGAGGAUUGAGCAUCA
# B5: 132634964_132635084_86_5pUTR_ENSMUSG00000030750_ENSMUST00000033006|mouse|control|control (ssRNA)
# RNA: GGGAGUUCUACAGUCCGACGAUCCCCGCCUCCAGGGCGGAGAGAUCGCCAGACUGGAGCUCCUACUGGUGGGCUACGCGCAUUCUCCCGCUCACCAGCGGAGUACUUCCGUUUUCCCCGCCCGCUCUGUUGCUAUGGCGCCUUCAACAGAGGAUUGAGCAUCA
# B6: chr2:24222969:24222970:+_ENSG00000173960_ENST00000309033|hu_mus|FALSE|FALSE (ssRNA)
# RNA: GGGAGUUCUACAGUCCGACGAUCAUUAAUGACACAGCUAUUUAAUGUCAUAUUGGCUAACUAAUAUUUGAAAAAUAGGUAUUUUUUUCUGAAUAGCCUGUUGAGAAAAAUGCACUGACCCUGGCUUAGAGCCAUGUCACUCUCCAACAGAGGAUUGAGCAUCA
# B7: chr16:94664741:94664742:+_ENSMUSG00000040785_ENSMUST00000117648|mus_hu|mus_mus_mus_hu_False|48_78 (ssRNA)
# RNA: GGGAGUUCUACAGUCCGACGAUCUGGUACUGAUCUUGGUAGCUGAUAUUCAGGAGAAAUGUUGGCCAAGGGUGUAUAUAUGCUGGUGAACUGCGACAAACCUGGUAACACGUUUAUGUAUGCUGGCGGUGUCUGGGUGAUAUCCAACAGAGGAUUGAGCAUCA
# B8: 203421096_203421216_3307_3pUTR_ENSG00000204217_ENST00000374580|human|control|control (ssRNA)
# RNA: GGGAGUUCUACAGUCCGACGAUCAGAUCCAGAGAAUUAGGCCUCUGUGCUCUUCUGGGCUUUGAUGGCCCAGGAUCUGCUGCUGUGCUUGGAACACCCUGUGCAAGAACAUCUUGUUCUGAACAUGGAUUGCUGUUGUUGUUACAACAGAGGAUUGAGCAUCA
# B9: chr11:87793471:87793472:-_ENSMUSG00000020483_ENSMUST00000020775|mus_mus|mus_mus_mus_hu_False|38_98 (ssRNA)
# RNA: GGGAGUUCUACAGUCCGACGAUCUGGACUUGAAAAUAAAAAAAAUAGCUGGAUCCCCCACCCCCCCACAUUGUCAACCCUACACGAGAGUUUUGAAUGAUUCAUAAGAAAAUCAGCAGCUCAAACGGCAAUGACCACCCCACCCAACAGAGGAUUGAGCAUCA
# B10: chr11:87793471:87793472:-_ENSMUSG00000020483_ENSMUST00000020775|mus_mus|mus_mus_mus_hu_False|1_98 (ssRNA)
# RNA: B9 RNA with U97G, A99C, U100G, U101A, A103U, U104C, A106U, C140A, A141C
# B11: chr11:87793471:87793472:-_ENSMUSG00000020483_ENSMUST00000020775|mus_mus|mus_mus_mus_hu_False|38_88 (ssRNA)
# RNA: B9 RNA with A41G, A44U, U45A, G50A, C54U, C55U
# B12: chrX:16864032:16864033:-_ENSG00000102054_ENST00000404022|hu_hu|FALSE|FALSE (ssRNA)
# RNA: GGGAGUUCUACAGUCCGACGAUCCAUGAUGUUAUCCUCAGACACUGAGCAAAUGACCCAAGGCUCAUUGGGGUUCCAGCUAAAAUCUGAAAUCUUAGCAGUGUGUCCUCCAUGAAUAAACAGGAGUUCUGGAGGCCCAUCUUCCAACAGAGGAUUGAGCAUCA
# B13: chr11:87793471:87793472:-_ENSMUSG00000020483_ENSMUST00000020775|mus_mus|mus_mus_mus_hu_False|98_98 (ssRNA)
# RNA: B9 RNA with U97G, A99C, U100G, U101A, A103U, U104C, A106U
# B14: chr11:87793471:87793472:-_ENSMUSG00000020483_ENSMUST00000020775|mus_mus|mus_mus_mus_hu_False|88_98 (ssRNA)
# RNA: B9 RNA with G50A, C54U, C55U, U97G, A99C, U100G, U101A, A103U, U104C, A106U
# B15: chr11:87793471:87793472:-_ENSMUSG00000020483_ENSMUST00000020775|mus_mus|mus_mus_mus_hu_False|1_108 (ssRNA)
# RNA: GGGAGUUCUACAGUCCGACGAUCUGGGGGCUGGGGAAAAAGAAUAAGCUGGAUCCCCCACCCCCCCACAUUGUCAACCCUACACGAGAGUUUUGAAGGCGACUCAUGAAAAUCAGCAGCUCAAACGGCAAUGACCACCCACCCCAACAGAGGAUUGAGCAUCA
# B16: chr4:57314706:57314707:+_ENSG00000128050_ENST00000264221|hu_mus|hu_hu_hu_mus_True|18_58 (ssRNA)
# RNA: GGGAGUUCUACAGUCCGACGAUCCAGAAUUUCAAAAAUAGCUUGUGUGGCAUGACUCAUGAUGUCCACUUCAGUCUGGCCUAUAAGAAGGCCAGCAAAACAGAAUUUUGCAGCAAUCAGCUGUUCCUCAGACCACUGUGGAUCCAACAGAGGAUUGAGCAUCA
# B17: chr4:57314706:57314707:+_ENSG00000128050_ENST00000264221|hu_mus|hu_hu_hu_mus_True|1_18 (ssRNA)
# RNA: B16 RNA with G78C, G86C, A141G
# B18: chr11:87793471:87793472:-_ENSMUSG00000020483_ENSMUST00000020775|mus_mus|mus_mus_mus_hu_False|58_98 (ssRNA)
# RNA: B9 RNA with C82U, A83G, U97G, A99C, U100G, U101A, A103U, U104C, A106U
# B19: chr11:87793471:87793472:-_ENSMUSG00000020483_ENSMUST00000020775|mus_mus|mus_mus_mus_hu_False|68_98 (ssRNA)
# RNA: B9 RNA with U70G, U97G, A99C, U100G, U101A, A103U, U104C, A106U
# B20: chr14:103803487:103803488:+_ENSG00000100664_ENST00000558506|hu_hu|FALSE|FALSE (ssRNA)
# RNA: GGGAGUUCUACAGUCCGACGAUCGAGUUUAUGAUGUGUGUCAAGCAUGCCUCGAUAGCCACAGGCUUUACAAGAAUUACCUAUUGUUUGCUUCUUUGGAUUGACAUGCAAAUCUGUUUCAGGAUUCUCACAUUCAGGACAGAGCAACAGAGGAUUGAGCAUCA
# B21: chr11:68315578:68315579:+_ENSG00000110075_ENST00000393800|perfect_dup|motif|central (ssRNA)
# RNA: GGGAGUUCUACAGUCCGACGAUCUGGAGGUUCGAUACACGUCAGGAGCCUGAGCAACAAAUCCAUGAUAGCAGAAGUUCCGGUGUGCUUUAUAAUAAGGUCUACAAAAUCAUGCUUCUUCUUUAAGAAAUCCACAAUCUGUUCCAACAGAGGAUUGAGCAUCA
# B22: chr2:216981417:216981418:+_ENSG00000079246_ENST00000392132|hu_hu|hu_hu_hu_mus_True|28_68 (ssRNA)
# RNA: GGGAGUUCUACAGUCCGACGAUCCUGAUACUGGUCCUUGCCAGCAAGGGCAUUAUCAGUGCCAUCUGUACCAAACAGGACUAACGCAAUCUCAUCUUUGCUCUCCGCAAACACCUGUCGUUGGACAAACAUAGUCAUCACUUUCAACAGAGGAUUGAGCAUCA
# Molecular target: T1, UNK ZnF1-3
# Test: nsRBNS (natural sequence RNA bind-n-seq); RBNS binding buffer (assumed for nsRBNS): 25 mM Tris pH 7.5, 150 mM KCl, 3 mM MgCl2, 0.01% Triton X-100, 500 ug/ml BSA, 20 U/ml SUPERase-In, 4 C; UNK is unkempt and MSI1 is Musashi-1; names of the RNAs are library labels; protein concentration not given here; high values mean tight binding
row,Binder,binding signal
1,B1,1.72 enrichment R
2,B2,1.27 enrichment R
3,B3,1.36 enrichment R
4,B4,0.882 enrichment R
5,B5,0.567 enrichment R
6,B6,0.836 enrichment R
7,B7,1.01 enrichment R
8,B8,0.924 enrichment R
9,B9,4.29 enrichment R
10,B10,3.94 enrichment R
11,B11,1.97 enrichment R
12,B12,1.18 enrichment R
13,B13,4.07 enrichment R
14,B14,3.58 enrichment R
15,B15,1.72 enrichment R
16,B16,0.97 enrichment R
17,B17,0.937 enrichment R
18,B18,3.93 enrichment R
19,B19,3.54 enrichment R
20,B20,1.32 enrichment R
21,B21,1.87 enrichment R
22,B22,0.739 enrichment R
